The antibiotic and cytotoxicity screens of Wong et al. (2023)
Screen size: about 39,000 compounds; about 1,500 (3.8%) were called active. Shown is part of a subset that was picked to be rich in actives.

Test system: HSkMC (human skeletal muscle cells)
Assay: cytotoxicity call (relative viability < 0.9)
Conditions: 10 µM

SMILES | cytotoxicity call
Cc1noc(C)c1S(=O)(=O)Nc1ccc2c(c1)C(=O)N([C@@H](C)CO)C[C@H](C)[C@H](CN(C)Cc1ccccc1)O2 | inactive
CN(C)C(=O)c1cccc(-c2cccc(-c3nc(C(=O)NC4CCCCC4)cc4c3[C@H](CCO)N([S@@](=O)C(C)(C)C)C4)c2)c1 | inactive
C[C@H](CO)N1C[C@H](C)[C@@H](CN(C)C(=O)Nc2ccc(C(F)(F)F)cc2)OCc2cn(nn2)CCCC1=O | inactive
Cc1noc(C)c1S(=O)(=O)Nc1ccc2c(c1)C(=O)N([C@@H](C)CO)C[C@H](C)[C@@H](CN(C)C(=O)Nc1ccccc1)OCCCC[C@@H](C)O2 | inactive
O=C(C[C@H]1C[C@@H]2c3cc(NC(=O)Nc4ccc(C(F)(F)F)cc4)ccc3O[C@@H]2[C@H](CO)O1)NCc1ccc(Cl)cc1 | inactive
Cc1noc(C)c1S(=O)(=O)Nc1ccc2c(c1)C(=O)N([C@H](C)CO)C[C@H](C)[C@@H](CN(C)Cc1ccc(Cl)c(Cl)c1)OCCCC[C@H](C)O2 | inactive
C[C@H]1CN([C@@H](C)CO)C(=O)c2cc(NC(=O)Nc3cccc4ccccc34)ccc2O[C@@H]1CN(C)Cc1ccc(Oc2ccccc2)cc1 | inactive
C[C@@H]1CCCCO[C@@H](CN(C)Cc2ccc(C(=O)O)cc2)[C@H](C)CN([C@H](C)CO)C(=O)c2cc(NC(=O)NC3CCCCC3)ccc2O1 | inactive
CC(C)Nc1ncnc(N)c1[N+](=O)[O-] | inactive
COc1ccc(S(=O)(=O)Nc2ccc3c(c2)C(=O)N([C@@H](C)CO)C[C@@H](C)[C@@H](CN(C)C(=O)NC2CCCCC2)OCCCC[C@H](C)O3)cc1 | inactive
C[C@@H]1CN([C@@H](C)CO)S(=O)(=O)c2ccc(-c3cncnc3)cc2O[C@H]1CN(C)C(=O)c1ccc2c(c1)OCO2 | inactive
C[C@H]1CN([C@@H](C)CO)C(=O)Cc2cc(NS(=O)(=O)c3cccs3)ccc2O[C@H]1CN(C)Cc1ccc(Cl)c(Cl)c1 | active
C[C@@H]1CN([C@@H](C)CO)C(=O)c2cccc(NC(=O)Nc3cccc4ccccc34)c2O[C@H]1CN(C)S(=O)(=O)c1ccc(F)cc1 | inactive
O=C(NCC(F)(F)F)c1cc2c(c(-c3cccc(-c4ccccc4F)c3)n1)[C@@H](CCO)N(C(=O)CC1CC1)C2 | active
COc1ccc(CN(C)C[C@H]2Oc3ccc(NC(=O)C4CC4)cc3CC(=O)N([C@@H](C)CO)C[C@@H]2C)cc1 | inactive
Cc1ncc[nH]1 | inactive
C[C@@H]1CN([C@H](C)CO)C(=O)c2cc(NS(=O)(=O)c3ccccc3)ccc2O[C@H]1CN(C)Cc1ccc(-c2ccccc2)cc1 | inactive
O=C1c2ccccc2C(=O)c2c(NCCNCCO)ccc(NCCNCCO)c21 | active
C[C@@H]1CCCCO[C@@H](CN(C)CC2CCCCC2)[C@@H](C)CN([C@H](C)CO)C(=O)c2cc(NC(=O)NC3CCCCC3)ccc2O1 | inactive
COc1cccc2c1C(=O)c1c(O)c3c(c(O)c1C2=O)CC(O)(C(C)=O)CC3OC1CC(N)C(O)C(C)O1.Cl (stereo not given) | inactive
O=C(/C=C/c1ccc(O)c(O)c1)O[C@]1(C(=O)O)C[C@@H](O)[C@H](O)[C@H](O)C1 | inactive
C[C@@H]1CN([C@@H](C)CO)C(=O)Cc2cc(NC(=O)Nc3ccc4c(c3)OCO4)ccc2O[C@H]1CN(C)Cc1ccc(Cl)c(Cl)c1 | inactive
C[C@H]1CN([C@@H](C)CO)C(=O)c2cc(NC(=O)Nc3ccc4c(c3)OCO4)ccc2O[C@H]1CN(C)C(=O)Nc1cccc2ccccc12 | inactive

SMILES | cytotoxicity call
C[C@H]1CN([C@@H](C)CO)C(=O)c2cc(NC(=O)Cc3cn(C)c4ccccc34)ccc2O[C@@H]1CN(C)Cc1ccc(Oc2ccccc2)cc1 | active
COc1ccc(S(=O)(=O)N(C)C[C@H]2Oc3ccc(NS(=O)(=O)c4cn(C)cn4)cc3CC(=O)N([C@@H](C)CO)C[C@@H]2C)cc1 | inactive
C[C@@H]1CN([C@H](C)CO)C(=O)Cc2cc(NS(C)(=O)=O)ccc2O[C@@H]1CN(C)C(=O)Nc1ccc(F)cc1 | inactive
C[C@@H]1CN([C@H](C)CO)C(=O)c2cccc(NC(=O)Nc3cccc4ccccc34)c2O[C@@H]1CN(C)C(=O)Nc1ccccc1 | inactive
COc1ccc([C@H]2CC=CC[C@H](C)Oc3ccccc3C(=O)N(C)[C@@H](Cc3ccccc3)C(=O)N2)c(OC)c1 | inactive
C[C@@H]1CCCCO[C@H](CN(C)Cc2ccc(C(F)(F)F)cc2)[C@H](C)CN([C@@H](C)CO)C(=O)c2cc(NC(=O)NC3CCCCC3)ccc2O1 | active
COc1ccc(S(=O)(=O)Nc2ccc3c(c2)C(=O)N([C@H](C)CO)C[C@H](C)[C@H](CN(C)Cc2ccc(-c4ccccc4)cc2)O3)cc1 | inactive
C[C@@H]1CCCCO[C@H](CN(C)CC2CCCCC2)[C@H](C)CN([C@@H](C)CO)C(=O)c2cc(NC(=O)Nc3ccc(F)cc3)ccc2O1 | inactive
Oc1ccc([C@@H]2C=CCC2)cc1 | inactive
CC(=O)Oc1ccccc1C(=O)Nc1ccccc1 | inactive
COc1ccc(C(=O)NCC(=O)O)cc1 | inactive
C[C@@H]1CN([C@H](C)CO)S(=O)(=O)c2ccc(C#C[C@@H](C)O)cc2O[C@H]1CN(C)C | inactive
COc1ccc2c3c([nH]c2c1)[C@H](CO)N(C[C@]13CCN(CC1)C(=O)Nc1ccc(cc1)F)C(=O)c1ccc(cc1)F | inactive
COCC(=O)Nc1ccc2c(c1)C(=O)N(C)C[C@@H](OC)[C@@H](C)CN(C(=O)Cc1cccnc1)[C@H](C)CO2 | inactive
NC1CCN(c2cccc(Cl)n2)CC1 | inactive
C[C@H](CO)N1C[C@H](C)[C@H](CN(C)Cc2ccc(Oc3ccccc3)cc2)Oc2cc(-c3ccncc3)ccc2S1(=O)=O | inactive
C[C@@H]1CN([C@@H](C)CO)C(=O)c2cc(NC(=O)Nc3ccc(C(F)(F)F)cc3)ccc2O[C@@H](C)CCCCO[C@H]1CN(C)S(=O)(=O)c1cn(C)cn1 | inactive
CCC(=O)N1Cc2cc(C(=O)Nc3nccs3)nc(-c3cccc(-c4ccccc4OC)c3)c2[C@H]1CCO | active
C[C@@H]1CN([C@H](C)CO)C(=O)c2cccc(NC(=O)c3ccc(-c4nccs4)cc3)c2O[C@@H]1CN(C)C(=O)Nc1ccc(C(F)(F)F)cc1 | active
CCN(CC)C(=S)SSC(=S)N(CC)CC | active
CC(=O)n1cc([C@H]2C=C(C(=O)NCc3ccccc3)O[C@@H](OCc3ccc(CO)cc3)C2)c2ccccc21 | inactive
CC(C)NC(=O)Nc1ccc2c(c1)C(=O)N([C@@H](C)CO)C[C@@H](C)[C@H](CN(C)CC1CCCCC1)OCCCC[C@@H](C)O2 | inactive
